PubChem BioAssay
For part of these data: Entries with a potency or affinity are not part of this list. Active and inactive are the calls of the source.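 Rule for the calls, unless noted: active = fitted half-maximal concentration within the tested range, moderate curve steepness, significant signal drop, and little compound fluorescence or bead-linkage interference; inactive = the rest.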

What was measured:
[1] = target: Cell division control protein 42 homolog (Homo sapiens) (UniProt P60953); experiment: inhibition of fluorescent GTP binding to constitutively active Cdc42 – biochemical, multiplex bead flow cytometry, Bodipy-FL-GTP, dose response (AID 1333;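 active = fitted half-maximal concentration within the tested dose range, moderate curve steepness, a statistically real signal drop, and little compound fluorescence or tag-binding interference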)
[2] = target: Cell division control protein 42 homolog (Homo sapiens) (UniProt P60953); experiment: inhibition of fluorescent GTP binding to wildtype Cdc42 – biochemical, multiplex bead flow cytometry, Bodipy-FL-GTP, dose response (AID 1334); conditions: bead-based flow cytometry, Bodipy-FL-GTP binding to GST-Cdc42; at 100 µM (top of the series) unless noted
[3] = target: GTPase HRas (Homo sapiens) (UniProt P01112); experiment: Ras wt fluorescent GTP loading blockade – biochemical, wildtype, multiplex bead flow cytometry, dose response (AID 1335;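 active = fitted half-maximal concentration within 10 nM to 100 µM, steepness 0.5 to 2, significant signal drop, low assay interference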); conditions: bead-based flow cytometry, Bodipy-GTP binding to GST-Ras; at 100 µM (top of the series) unless noted
[4] = test system: Ras-related protein Rab-7a (dog), GTP binding; experiment: blockers of fluorescent GTP binding to Rab7 – biochemical, wildtype, multiplex bead flow cytometry, dose response (AID 1336; call rule not given here)
[5] = target: Ras-related C3 botulinum toxin substrate 1 (Homo sapiens) (UniProt P63000); experiment: inhibition of wildtype Rac1 nucleotide loading – biochemical, multiplex bead flow cytometry, dose response (AID 1340;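 active = dose curve with midpoint inside tested range, moderate steepness, plateau gap beyond fit error, low compound glow and bead-link interference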); conditions: GST-Rac1 beads, Bodipy-FL-GTP binding; at 100 µM (top of the series) unless noted
[6] = target: GTPase HRas (Homo sapiens) (UniProt P01112); experiment: blockade of GTP loading onto mutant Ras – biochemical, activated mutant, multiplex bead flow cytometry, dose response (AID 1341;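 active = dose-response curve with midpoint inside the tested range, moderate steepness, significant amplitude and little compound fluorescence or bead-attachment interference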;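 note: GST-tagged constitutively activated Ras mutant immobilized on beads and multiplexed with other GTPases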)

Sequence of GTPase HRas (Homo sapiens) (P01112 whole entry, looked up): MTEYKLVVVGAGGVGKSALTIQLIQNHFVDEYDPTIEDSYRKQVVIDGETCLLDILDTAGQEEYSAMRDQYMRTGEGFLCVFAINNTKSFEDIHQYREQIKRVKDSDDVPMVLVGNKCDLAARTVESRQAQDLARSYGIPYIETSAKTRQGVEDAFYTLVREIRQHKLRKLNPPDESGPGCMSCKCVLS
Sequence of Cell division control protein 42 homolog (Homo sapiens) (P60953 whole entry, looked up): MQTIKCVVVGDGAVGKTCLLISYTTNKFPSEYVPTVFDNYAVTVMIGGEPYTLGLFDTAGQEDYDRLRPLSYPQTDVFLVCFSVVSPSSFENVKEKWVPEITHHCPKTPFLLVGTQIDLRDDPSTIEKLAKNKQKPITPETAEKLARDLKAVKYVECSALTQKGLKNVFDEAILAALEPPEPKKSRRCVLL

Row | Compound | outcome [1] | fluorescence, percent of control (lower = inhibition) [2] [%] | GTP binding, percent of control [3] [%] | outcome [4] | GTP binding signal, raw median fluorescence (lower = inhibition) (MCF (arbitrary fluorescence units)) [5] | outcome [6]
1 | C=CCc1ccc(OCc2ccc(C(=O)O)o2)c(OC)c1 | inactive | 58.9 | 86.5 | inactive | 31.4 | inactive
2 | CC(C)C(=O)N1CCN(c2ccccc2NC(=O)c2cccc(Cl)c2)CC1 | inactive | 34.8 | 82.2 | inactive | 269 | inactive
3 | COc1cccc(Nc2ccccc2C(=O)O)c1 | inactive | 92.6 | 107 | inactive | 78.2 | inactive
4 | COc1cc(NC(=O)c2cccs2)c(OC)cc1NC(=O)CCC(=O)Nc1cccc2ncccc12 | inactive | 32.3 | 72.4 | inactive | 144 | inactive
5 | Cc1nc2ccc(NC(=O)COc3ccccc3)cc2s1 | inactive | 37.6 | 89.8 | inactive | 271 | inactive
6 | Cc1ccc(COc2ccsc2C(=O)O)cc1 | inactive | 99.7 | 115 | inactive | 82.4 | inactive
7 | Cc1n[nH]c(=S)c2nn(-c3ccccc3)c(C)c12 | inactive | 47.4 | 63.6 | inactive | 188 | inactive
8 | CCOc1ccccc1CNCc1sc(C(=O)O)cc1C | inactive | 59.6 | 79.1 | inactive | 33.1 | inactive
9 | Cc1ccc(OCCn2cc(C(=O)O)c3ccccc32)cc1 | inactive | 45.4 | 96.7 | inactive | 280 | inactive
10 | Cn1nnnc1Sc1ncnc2scc(-c3ccc(F)cc3)c12 | inactive | 52.2 | 64.5 | inactive | 210 | inactive
11 | O=c1c2ccc([N+](=O)[O-])cc2ncn1CCOc1ccccc1 | inactive | 48.1 | 95.3 | inactive | 188 | inactive
12 | CCCN(CC1CC1)C(=S)Nc1ccc(Oc2ccccc2)cc1 | inactive | 26.1 | 81.4 | inactive | 258 | inactive
13 | COc1ccc(-c2cc(-c3ccccc3)c(C#N)c(=S)[nH]2)cc1 | inactive | 28.8 | 69.8 | inactive | 225 | inactive
14 | COc1ccccc1OCCn1cc(C(=O)O)c2c(C)cccc21 | inactive | 56.8 | 202 | inactive | 55.3 | inactive
15 | Nc1[nH]c(=S)nc2nc(-c3ccccc3)c(-c3ccccc3)nc12 | inactive | 33.9 | 81.4 | inactive | 198 | inactive
16 | O=c1c2ccccc2nc2c3ccccc3c(NCc3cccnc3)nn12 | inactive | 27.9 | 71.5 | inactive | 157 | inactive
17 | Cc1cc2ccccn2c1C(=O)c1ccc(Cl)c([N+](=O)[O-])c1 | inactive | 38.8 | 86.1 | inactive | 216 | inactive
18 | CCCCNc1nc(=S)[nH]c2cc(OC)c(OC)cc12 | inactive | 37.9 | 47.8 | inactive | 110 | inactive
19 | Nc1cccc(S(=O)(=O)c2cccc(N)c2)c1 | inactive | 96.8 | 150 | inactive | 191 | inactive
20 | Cc1cc2ccccn2c1C(=O)c1cc([N+](=O)[O-])cc([N+](=O)[O-])c1 | inactive | 37.4 | 85.6 | inactive | 270 | inactive
21 | NC(=S)N=Nc1c(O)[nH]c2cc(F)c(F)cc12 | inactive | 29.7 | 63.2 | inactive | 155 | inactive
22 | Cn1c(SCC(=O)Nc2cc(C(C)(C)C)nn2-c2ccccc2)nc2ccccc21 | inactive | 46.2 | 64.7 | inactive | 0 | inactive

Row | Compound | outcome [1] | fluorescence, percent of control (lower = inhibition) [2] [%] | GTP binding, percent of control [3] [%] | outcome [4] | GTP binding signal, raw median fluorescence (lower = inhibition) (MCF (arbitrary fluorescence units)) [5] | outcome [6]
23 | O=C(O)COc1ccccc1/C=N/NC(=O)c1cc(-c2ccc(F)cc2)nc2ccccc12 | inactive | 30.7 | 80.5 | inactive | 177 | inactive
24 | COc1cc(N2CCCC2)c(OC)cc1/C=C(/C#N)c1ccc(Br)cc1 | inactive | 104 | 117 | inactive | 258 | inactive
25 | CCOc1cc(/C=N/NC(=O)CSc2cccc3cccnc23)ccc1O | inactive | 35.6 | 78.2 | inactive | 188 | inactive
26 | Cc1ccc(C2=NN(CCC(=O)NCc3ccc4c(c3)OCO4)C(=O)CC2)cc1 | inactive | 51.3 | 60.2 | inactive | 207 | inactive
27 | COc1ccc(NC(=S)N(CCN(C)C)C(C)c2ccco2)cc1Cl (stereo unspecified) | inactive | 49.2 | 60.4 | inactive | 210 | inactive
28 | Cn1c(N/N=C/c2ccccc2)nc2sc3c(c2c1=O)CCC3 | inactive | 71.9 | 117 | inactive | 123 | inactive
29 | CCn1cc(C(=O)O)c(=O)c2cc(F)c(N/N=C/c3ccccc3[N+](=O)[O-])cc21 | inactive | 32.3 | 44 | inactive | 110 | inactive
30 | CN(C)CCN(C(=O)c1ccc(N2C(=O)CCC2=O)cc1)c1nc2cc3c(cc2s1)OCO3 | inactive | 35.7 | 79.3 | inactive | 261 | inactive
31 | COc1ccc(OC)c(/C=N/NC(=O)c2ccc(Cn3cc([N+](=O)[O-])cn3)o2)c1 | inactive | 30.5 | 66.3 | inactive | 159 | inactive
32 | COc1ccc(C(=O)Nc2cc(Cl)ccc2C(=O)O)cc1 | inactive | 30.8 | 75.6 | inactive | 272 | inactive
33 | Cc1c(C(=O)N2CCc3ccccc3C2)oc2ccc(S(=O)(=O)N3CCCCCC3)cc12 | inactive | 56.2 | 76 | inactive | 274 | inactive
34 | CO/N=C/NC(=O)NOCc1ncc(C(F)(F)F)cc1Cl | inactive | 38.1 | 86.2 | inactive | 295 | inactive
35 | O=C(Cn1cnc2c(nnn2Cc2ccccc2F)c1=O)NCC1CCCO1 (stereo unspecified) | inactive | 51.6 | 63.1 | inactive | 208 | inactive
36 | CCc1ccc(NC(=O)c2cc3c(C)nc4ccccc4c3o2)cc1 | inactive | 51.4 | 93.2 | inactive | 261 | inactive
37 | O=C(Nc1cccc(-c2nc3ncccc3o2)c1)c1sc2ccccc2c1Cl | inactive | 88.9 | 340 | inactive | 343 | inactive
38 | COc1ccc(OCc2oc3ccc(OC)cc3c2C(=O)O)cc1 | inactive | 53.9 | 82.7 | inactive | 28.2 | inactive
39 | COC(=O)c1cccc(Nc2cc(C)nc(-c3ccccc3O)n2)c1 | inactive | 43.1 | 54.2 | inactive | 148 | inactive
40 | Nc1ccc(-c2cn3cccnc3n2)cc1 | inactive | 40.9 | 88.5 | inactive | 287 | inactive
41 | CSc1nc2ccc(NS(=O)(=O)c3c(Cl)cccc3Cl)cc2s1 | inactive | 31.2 | 77.9 | inactive | 245 | inactive
42 | COc1cccc(/C=C2\SC(=S)N(NC(=O)c3ccncc3)C2=O)c1 | inactive | 26.6 | 63.7 | inactive | 116 | inactive
43 | Cc1nc(Nc2ccc(C(=O)O)cc2)nc(Nc2ccc(C(=O)O)cc2)c1[N+](=O)[O-] | inactive | 28.7 | 64.9 | inactive | 111 | inactive
44 | COc1cc(/C=N\NC(=O)CNC(=O)C2COc3ccccc3O2)ccc1O (stereo unspecified) | inactive | 51.5 | 62.3 | inactive | 191 | inactive

Row | Compound | outcome [1] | fluorescence, percent of control (lower = inhibition) [2] [%] | GTP binding, percent of control [3] [%] | outcome [4] | GTP binding signal, raw median fluorescence (lower = inhibition) (MCF (arbitrary fluorescence units)) [5] | outcome [6]
45 | CCC(OC(=O)c1cc2sccc2n1C)C(=O)NCc1ccco1 (stereo unspecified) | inactive | 54.2 | 63 | inactive | 212 | inactive
46 | Cc1ccc2nc(CSc3nc(C)cc(C)c3C#N)[nH]c2c1 | inactive | 35.3 | 77.6 | inactive | 242 | inactive
47 | Cc1ccc(-n2c(SCc3cc(=O)n4ccsc4n3)nnc2-c2cccnc2)c(C)c1 | inactive | 79.6 | 157 | inactive | 178 | inactive
48 | Cn1c(SCC(=O)Nc2cccc(Br)c2)nnc1-c1cc2ccccc2o1 | inactive | 101 | 189 | inactive | 180 | inactive
49 | COc1c(C)cccc1C(=O)NC(=S)Nc1ccc2c(c1)Cc1ccccc1-2 | inactive | 73.4 | 151 | inactive | 144 | inactive
50 | CC(C)CCNC(=O)CN(CCN1CCOCC1)C(=O)Cn1nnc(-c2ccc(F)cc2)n1 | inactive | 97.1 | 162 | inactive | 188 | inactive
51 | Cn1nnc(NC(=S)NC(=O)c2ccc(-c3ccc(Br)cc3)o2)n1 | inactive | 30.7 | 75.4 | inactive | 132 | inactive
52 | C/C(=C1/SC(=S)N(CCC(=O)O)C1=O)c1ccc(O)cc1 | inactive | 29.5 | 80.9 | inactive | 254 | inactive
53 | COc1ccc(/C=C2\N=C(SC)SC2=O)cc1OC | inactive | 86.4 | 150 | inactive | 186 | inactive
54 | O=c1c2ccccc2nc2c3ccccc3cnn12 | inactive | 46.9 | 88.4 | inactive | 175 | inactive
55 | CCCOc1ccc(OCCSc2nc3ccccc3n2CC(=O)O)cc1 | inactive | 60.2 | 87.7 | inactive | 35.1 | inactive
56 | CCn1c2ccccc2c2nnc(SCC(=O)NCCOC)nc21 | inactive | 50.8 | 59.6 | inactive | 0 | inactive
57 | CCC(=O)c1ccc(OCC(=O)O)c(OC)c1 | inactive | 46.1 | 121 | inactive | 64.7 | inactive
58 | COc1ccc(O)c(-c2cc(C(F)(F)C(F)F)nc(-c3ccccc3)n2)c1 | inactive | 106 | 177 | inactive | 183 | inactive
59 | COc1ccccc1CNCc1sc(C(=O)O)cc1C | inactive | 61.8 | 85.7 | inactive | 35.2 | inactive
60 | COc1ccc(OCc2c(C)cccc2C)c(C(=O)O)c1 | inactive | 58.3 | 203 | inactive | 55 | inactive
61 | Cc1c(NS(=O)(=O)c2ccc3c(c2)Cc2ccccc2-3)c(=O)n(-c2ccccc2)n1C | inactive | 30.4 | 80 | inactive | 238 | inactive
62 | Cc1ccccc1CSc1ncccc1C(=O)O | inactive | 74.5 | 87.9 | inactive | 48.3 | inactive
63 | Clc1ccc(Cn2ncc3c(N4CCOCC4)ncnc32)cc1 | inactive | 50.5 | 66.4 | inactive | 209 | inactive
64 | O=C(O)c1cccnc1SCc1ccc([N+](=O)[O-])cc1 | inactive | 71.2 | 92 | inactive | 45.6 | inactive
65 | Cc1cc(N=NC(=O)c2ccccc2O)c2ccccc2c1O | inactive | 36.1 | 85.2 | inactive | 243 | inactive
66 | C/C=C/c1ccccc1OCc1ccc(C(=O)O)o1 | inactive | 180 | 326 | inactive | 420 | inactive
